What all share (assay): PBM binding z-score (relative to random genomic background probes); higher = stronger binding; sequences stand for … in GC…GCGATTGACAGCGTAGAATGAAGG
Test [1] relates to FXR:RXRa (NR concentration 270 nM, RXRa partner concentration 90 nM). In outline:
(§1)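 Regression normalization was applied to scanned fluorescence from custom Agilent 4×180K protein-binding microarrays. Before scanning, arrays were incubated 1 h with ligand-free nuclear receptor dimers, and binding was detected with antibodies against each partner (one per run). Binding z-scores use the random background probes as reference.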

Test [2] has as its system LXRa:RXRa (NR concentration 270 nM, RXRa partner concentration 90 nM). The method, boiled down: as §1
Test [3] has as its system LXRa homodimer (NR concentration 270 nM). The method, boiled down:
as §1

Test [4] relates to LXRb:RXRa (NR concentration 270 nM, RXRa partner concentration 90 nM). The method, boiled down: as §1
In test [5] the test system is LXRb homodimer (NR concentration 270 nM). The method, boiled down: as §1
Test [6] relates to PPARa:RXRa (NR concentration 270 nM, RXRa partner concentration 90 nM). The method, boiled down:
as §1

In test [7] the test system is PPARg:RXRa (NR concentration 180 nM, RXRa partner concentration 90 nM). The method, boiled down:
as §1

Test [8] concerns PPARg:RXRa 270nM:90nM, anti-RXR (NR concentration 270 nM, RXRa partner concentration 90 nM). The method, boiled down: as §1
Test [9] has as its system PPARg:RXRa 30nM:10nM, anti-RXR (NR concentration 30 nM, RXRa partner concentration 10 nM). In outline:
as §1

Test [10] has as its system PPARg:RXRa 90nM:30nM, anti-RXR (NR concentration 90 nM, RXRa partner concentration 30 nM). In outline:
as §1

Test [11] concerns PPARg:RXRa DBDmut IVT, anti-RXR (DBD mutation: RXRa K156A/R161A, NR concentration 270 nM, RXRa partner concentration 90 nM). In outline:
as §1

Test [12] deals with PPARg:RXRa IVT, anti-PPARg (NR concentration 270 nM, RXRa partner concentration 90 nM). The method, boiled down: as §1
Test [13] has as its system PPARg DBDmut:RXRa IVT, anti-PPARg (DBD mutation: PPARg1 K132A/R137A, NR concentration 270 nM, RXRa partner concentration 90 nM). The method, boiled down:
as §1

For test [14], the system named is PPARg DBDmut IVT, anti-PPARg (DBD mutation: PPARg1 K132A/R137A, NR concentration 270 nM). In outline: as §1
The test system of test [15] is PPARg homodimer (NR concentration 180 nM). The method, boiled down:
as §1

The subject of test [16] is PXR:RXRa (NR concentration 270 nM, RXRa partner concentration 90 nM). In outline:
as §1

In test [17] the test system is PXR homodimer (NR concentration 270 nM). The method, boiled down: as §1
Test [18] concerns RARa:RXR (NR concentration 270 nM, RXRa partner concentration 90 nM). The method, boiled down: as §1
The test system of test [19] is RARa homodimer (NR concentration 270 nM). In outline:
as §1

For test [20], the system named is RARb:RXRa (NR concentration 270 nM, RXRa partner concentration 90 nM). In outline: as §1

As to CCTAGCAGGCCACTCTGGGTCACTCAAGGCTTGA, the PBM binding z-score in test [1] was 1.22; in test [2] it was 4.55; in test [3], 0.221; in test [4], 1.91; in test [5] it was -0.897; in [6], 2.33. Also, the PBM binding z-score in [7] was 0.363; in [8] it was 0.663; in [9] it was -0.56; in test [10], 0.0943; in [11], 2.5; in test [12] it was 3.22. Further, the PBM binding z-score in [13] was -0.679; in test [14], -2.2; in test [15], 0.299; in [16] it was 1.04; in [17], -0.493; in [18] it was 1.32. In addition, the results for the PBM binding z-score in test [19] and in test [20] were -0.337 and 1.55, respectively.
On to ATAAGTAGGTTATCGGGTCATTCAGTTTGCGCAT, for which the PBM binding z-score was found to be 3.42 in test [1]; 3.08 in test [2]; 1.77 in [3]; 3.11 in [4]; 1.39 in test [5]; 5.07 in [6]. In addition, the PBM binding z-score in [7] came to 7.54; in [8], 6.6; in test [9] it was 3.83; in [10], 6.09; in test [11], 7.58; in [12], 7.8. Besides, the PBM binding z-score in [13] came out at 5.22; in test [14], 5.33; in test [15], 3.5; in test [16] it was 3.91; in test [17], 7.66; in [18], 3.84. Further, the PBM binding z-score is 2.2 in test [19] and 2.61 in test [20].
ATATCTAGGTTAGCTGGGGTCATTCAGACTAGGC: the PBM binding z-score stood at 4.62 in test [1]; 5.44 in test [2]; 3.33 in test [3]; 4.64 in [4]; 2.06 in test [5]; 5.23 in test [6]. Moreover, the PBM binding z-score turned out to be 5.59 in test [7]; 5.22 in test [8]; 2.61 in test [9]; 4.47 in [10]; 6.63 in test [11]; 6.38 in test [12]. Besides, the PBM binding z-score was 2.02 in test [13]; 2.45 in [14]; 2.3 in [15]; 6.2 in [16]; 4.27 in test [17]; 5.11 in test [18]. For the same sequence, the results for the PBM binding z-score in test [19] and in test [20] were 1.57 and 3.18, respectively.
Consider CATACAGGGTTAGCTAGGCCAGAGTAGGGACGGC, for which the PBM binding z-score in test [1] was 0.0541; in test [2] it was 0.22; in test [3], -0.431; in test [4], -0.176; in test [5], -0.302; in test [6], 0.689. Besides, the PBM binding z-score in test [7] is 0.625; in [8], 0.647; in test [9], -0.0439; in test [10], 0.397; in [11], -0.169; in test [12], 0.541. The PBM binding z-score in test [13] is -0.056; in [14] it was -0.72; in test [15], -0.367; in test [16], -0.275; in [17] it was -0.684; in [18], 0.13. The PBM binding z-score is -0.529 in test [19] and 1.07 in test [20].
On to GCGACTGGGGCATCAGCGGGTTACCATAACTTAA, for which the PBM binding z-score was -0.361 in test [1]; -0.573 in test [2]; -0.505 in test [3]; 0.433 in test [4]; -0.992 in [5]; 1.11 in [6]. The PBM binding z-score in test [7] is 0.815; in test [8], 0.669; in test [9] it was -0.383; in [10], 0.237; in [11], 3.43; in test [12], 2.86. Besides, the PBM binding z-score in test [13] was -0.728; in test [14], -1.07; in [15], 0.437; in test [16], -0.0944; in test [17], -0.517; in test [18], 0.346. Besides, the PBM binding z-score in [19] was -0.439; in test [20] it was 0.729.
ATACCAAGGTGATCGTGAGGTCATTGATACTAAC: the PBM binding z-score was determined as 4.13 in [1]; 4.22 in test [2]; 4.81 in [3]; 3.53 in test [4]; 0.748 in test [5]; 3.62 in test [6]. Moreover, the PBM binding z-score came to 1.7 in test [7]; 1.98 in test [8]; 0.601 in test [9]; 1.25 in [10]; 0.662 in test [11]; 2.58 in test [12]. The PBM binding z-score in [13] was determined as 0.666; in test [14], 0.349; in test [15], 2.35; in [16], 5.39; in [17] it was 4.33; in [18], 4.55. The PBM binding z-score in test [19] turned out to be 0.789; in [20], 3.25.
With AGAATGAGGTTACCAAAGATCAGGGAGACGCTTG, the PBM binding z-score in test [1] is 2.11; in [2], 6.33; in [3], -0.321; in test [4] it was 3.23; in [5], -0.156; in test [6] it was 3.38. In addition, the PBM binding z-score in [7] stood at 2.8; in [8], 2.92; in test [9] it was 1.02; in test [10], 2.15; in test [11], 3.87; in test [12], 3.22. In addition, the PBM binding z-score was 1.19 in test [13]; 0.476 in test [14]; 0.567 in test [15]; 1.53 in [16]; 0.0174 in test [17]; 1.99 in test [18]. Besides, the results for the PBM binding z-score in test [19] and in test [20] were 0.112 and 2.15, respectively.

The record behind these values is the supplement of paper PMC6555819.
